Screening results deposited in PubChem by National Center for Advancing Translational Sciences (NCATS).
Hits are enriched below; roughly 19% of the tested compounds scored in any of these assays.
Shiga inhibitor = A qHTS for Small Molecule Inhibitors of Shiga Toxin | Vero cells, Shiga toxin protein synthesis inhibition reporter | AID 2315, 2010 | inhibition, % at 38.7 µM | 290,000 tested, 9.2% active; in the data active = inhibition mostly above about 28%, no sharp cut-off; inactive = mostly below about 43%
AMA1 RON2 block = qHTS for Inhibitors of AMA1-RON; Towards Development of Antimalarial Drug Lead: Primary Screen. Plasmodium falciparum AMA1 (3D7) - RON2 peptide interaction. AlphaScreen AMA1-biotinylated RON2 peptide binding. Potency, µM (series often up to 58.2 µM), usual class: inhibitors. 360,000 tested, 0.2% active; also: nearly all actives have a fitted effect of over 45% in size
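AMA1 (3D7) with his tag at 25 nM final met compounds first, then biotinylated RON2 peptide at 25 nM; detection used donor plus acceptor beads, 10 µg/mL apiece, read by AlphaScreen after 30 min at room temperature.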
CHX counter = Cycloheximide Counterscreen for Small Molecule Inhibitors of Shiga Toxin | cell reporter, cycloheximide protein synthesis inhibition counterscreen | 300,000 tested, 12% active | AID 2314, 2010 | max response, %; in the data active = max response mostly above about 13%, no sharp cut-off; inactive = mostly below about 14%; also: read at 38.3 µM for the half of the compounds with a filed dose
Pf growth 96h = Primary qHTS for delayed death inhibitors of the malarial parasite plastid, 96 hour incubation. P. falciparum luciferase reporter growth, 96 h. Potency, µM (doses to about 28.7 µM), actives largely listed as inhibitors. 320,000 tested, 6.9% active. AID 504834, 2011
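Erythrocytes infected with luciferase-expressing P. falciparum were dispensed at 2% hematocrit and 0.05% parasitemia (final), then incubated with compounds 96 hours at 37 C in 5% CO2. Luminescence after detection reagent addition reported growth.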
Pf growth 48h = Primary qHTS for delayed death inhibitors of the malarial parasite plastid, 48 hour incubation; AID 504832, 2011; 310,000 tested, 5.9% active; Potency, µM (series often up to 28.7 µM), hits mostly inhibitors; P. falciparum luciferase growth in erythrocytes, 48 h
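Parasite viability was followed by luminescence of a genomically integrated firefly luciferase. Cultures held 0.1% parasitemia at 2% hematocrit (final), incubated under 5% CO2 at 37 C.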
SARS PLpro yeast = qHTS of Yeast-based Assay for SARS-CoV PLP; S. cerevisiae expressing SARS-CoV PLpro, growth rescue; Potency, µM (top dose mostly 32.9 µM), usual class: activators; 330,000 tested, 0.19% active; AID 485353, 2010; calls by dose curve; also: nearly all actives have a fitted effect of over 55% in size
Hits are given with their value; - = inactive; ? = inconclusive; . = not tested or not shown; + = active, no number; [ ] = dose if it differs, or a comment. Unless noted, calls follow the shape of the dose curve; as a rule, active = well fitted curve in the direction sought with a large enough effect; inconclusive = small, poorly fitted or top-dose-only effect, or another doubt; inactive = no such curve, though single readings can be large; an effect the other way counts as inactive or inconclusive.

SMILES	Shiga inhibitor	AMA1 RON2 block	CHX counter	Pf growth 96h	Pf growth 48h	SARS PLpro yeast
NC(=O)C1CCN(C(=S)c2ccc(-c3ccc(Br)cc3)o2)CC1	78.5	-	36.6	-	-	-
O=c1c2c(nc3cc(-c4cccc(Cl)c4)[nH]n13)CCC2	52.3	-	-	?	-	-
COc1cccc(NC(=S)N(CCN(C)C)C(C)c2ccco2)c1 (stereo not given)	-	-	-	?	-	-
CCc1ccc([C@@H]2CC(=O)[C@@H]3CN(S(=O)(=O)c4ccccc4C)[C@H](c4ccc(Cl)cc4)C[C@@H]3N2S(=O)(=O)c2ccc(C)cc2)cc1	.	-	.	.	.	.
C#CC(=O)CC1(CN(Cc2ccccc2)C(=O)OC(C)(C)C)CCCCC1	.	-	.	.	.	.
COc1ccc(OCc2cc(C(=O)NC3CCOC(C)(C)C3)no2)c2ccccc12 (stereo not given)	103	.	96	1.2µM	9.3µM	-
CCC1CC=CC2C1C(=O)N(Cc1ccccc1)C2c1cccc([N+](=O)[O-])c1 (stereo not given)	-	.	-	.	.	.
COc1ccccc1-n1cc(CN2CCN(CC=C(C)C)C(CCO)C2)cn1 (stereo not given)	-	-	-	-	-	-
c1ccc(Cn2c[n+](Cc3ccccc3)c3ccccc32)cc1	-	-	-	6.57µM	?	-
CC(=O)Nc1nc2n(n1)C(c1ccccc1)C=C(c1ccccc1)N2 (stereo not given)	-	-	-	5.22µM	-	-
Cn1c(=O)n(C)c2cc(N3CCOCC3)c(NC(=O)c3cccc(Cl)c3)cc21	-	-	-	1.7µM	-	-
CC1CN(CCCOc2ccccc2[N+](=O)[O-])CC(C)O1 (stereo not given)	-	-	-	-	-	-
COc1ccc(-c2ccc3c(N)c(C(=O)c4cccc(OC)c4)sc3n2)cc1	-	-	-	-	.	-
CCOC(=O)C1(C)CCN1C(=O)/C=C/c1ccccc1 (stereo not given)	.	-	.	.	.	.
C[C@H](NC(=O)[C@@H]1Cc2ccccc2CN1C(=O)OC(C)(C)C)C(=O)NC1CCCCC1	-	-	-	-	?	-
Cc1cc2c(C)c(C)c(=O)[nH]c2cc1N	-	-	-	.	-	-
O=C1NC(c2cccs2)Nc2sc3c(c21)CCCC3 (stereo not given)	87	-	38	.	-	-
CC(=O)N/C(=C\c1ccccc1)C(=O)OC/C=C/c1ccccc1	-	-	-	-	-	-
Cc1nc2c(cc(Oc3ccc(S(=O)(=O)N4CCOCC4)cn3)c3ccsc32)s1	113	-	72	?	?	-
Cc1ccc[n+](C(C)C(=O)c2ccc(-c3ccccc3)cc2)c1 (stereo not given)	-	-	-	?	?	-
O=C1NC[C@H](Cc2ccccc2)N(C[C@H]2CCCN2C[C@H](Cc2ccccc2)N2C[C@H](Cc3ccccc3)N(CC3CCCCC3)C(=O)C2=O)C1=O	.	-	.	.	.	.
Cc1cc2nc3c(c(C(F)(F)F)n2n1)CCCC3	-	-	-	-	-	-
N#CC1(NC(=O)CN2C(=O)c3ccc([N+](=O)[O-])cc3C2=O)CCCCC1	.	-	.	-	-	-
C=C1CC2(OC1=O)c1ccccc1CCc1ccccc12	.	-	.	.	.	.
COc1cc(C(=O)NCc2nnc(SCC(=O)Nc3nc4ccccc4s3)o2)cc(OC)c1OC	45.6	-[2.32 µM]	14.5	?	-	-
SMILES	Shiga inhibitor	AMA1 RON2 block	CHX counter	Pf growth 96h	Pf growth 48h	SARS PLpro yeast
Clc1ccc([C@@H](OCCN2CCCCC2)c2ccccc2)cc1	.	.	.	3.2µM	?	.
Cc1onc(-c2ccccc2)c1-c1csc(N/N=C/c2ccccc2)n1	-	-	-	?	?	-
COC(=O)C1=C(c2cccc(OCc3ccccc3)c2)C[C@@H]2CC[C@H]1N2C(=O)NCc1ccc(OC)c(OC)c1	.	-	.	?	?	-
CCOc1ccccc1NC(=O)c1ccc(NC(=O)c2ccco2)cc1	-	-	13	-	2.9µM	-
O=C(Nc1ccc(F)cc1F)c1cccn(Cc2ccccc2)c1=O	-	-	-	-	15µM	-
CC1CC(C)C(=O)C(C(CC2CC(=O)NC(=O)C2)OC(=O)CC(=O)c2ccccc2)C1 (stereo not given)	.	-	.	.	.	.
Cc1occc1C(=O)Nc1ccc(Br)cc1F	52	-	51	-	.	-
COC(=O)C1=C(c2ccc(Cl)c(C(F)(F)F)c2)C[C@@H]2CC[C@H]1N2C(=O)NCCO	.	-	.	-	?	-
c1ccc(CNCC2COc3ccccc3O2)cc1 (stereo not given)	49.2	-	-	-	-	-
COc1ccc(C2(C(=O)NC(C)C)CCCC2)cc1OC	-	-	-	.	-	-
COc1ccc(C(C)(O)c2nc(-c3cccc(NC(C)=O)c3)cs2)cc1 (stereo not given)	.	-	.	.	.	.
C(=N\N(Cc1ccccc1)c1ccccc1)/c1cccnc1	-	-	-	-	13µM	-
Cc1cc(OCCN2CC2)c2ccccc2n1	-	.	-	10µM	13µM	-
COC(=O)C1=C(C)OC(N)=C(C#N)C1c1cc2cc(C)ccc2nc1Cl (stereo not given)	-	-	-	?	-	-
CCCC(=O)Nc1nc(-c2ccc(OC)cc2)cs1	138	-	40	.	-	-
Cc1ccc(NC(=O)c2nc[nH]c2C(=O)NCCCCCNC(=O)OC(C)(C)C)cc1	.	-	.	?	3.29µM	-
CCOc1ccc(NC(=O)CN2C(=O)c3ccccc3C2=O)cc1	-	-	-	?	-	-
COC(=O)C1=C(c2cccc(OCc3ccccc3)c2)C[C@@H]2CC[C@H]1N2C(=O)NCc1ccccc1	.	-	.	?	13.1µM	-
O=C(NC1CCCC1)C(=O)N(Cc1cccnc1)C(C(=O)NCC1CCCO1)c1ccco1 (stereo not given)	-	-	-	-	-	-
Cc1nc(NC(=O)c2ccc(Cl)cc2)sc1-c1csc(Nc2cccc(F)c2)n1	-	.	24	2.6µM	13µM	-
Cn1c(NN)nc2c1c(=O)n(Cc1ccccc1)c(=O)n2C	-	-	-	-	12µM	-
O=C(N/N=C/c1ccco1)c1cc(-c2cccc3ccccc23)n[nH]1	58.0	-	26.3	-	-	-
Cc1ccc(NC(=O)Nc2ccc(F)cc2F)c(OC(F)F)c1	-	-	-	-	-	-
CC(CCN(C)C)OC(=O)c1ccc(C(C)c2ccccc2)o1 (stereo not given)	-	-	18	?	-	-
COc1ccc(O)c(-c2cn[nH]c2-c2cccs2)c1	-	-	-	?	-	-
Cc1ccc(C(=O)NC(=S)NCC(=O)c2ccccc2)cc1	-	-	17	-	-	-
CSc1ccccc1C(=O)NCc1ccccc1C	-	-	-	-	-	-
Cc1cc(NC(=O)CCC(=O)N(c2ccc(F)cc2)C(C(=O)NC2CCCC2)c2ccccc2)no1 (stereo not given)	-	-	-	?	?	-
CC1(C(=O)NNC(=O)c2ccc(=O)oc2)CC1Br (stereo not given)	-	-	13	-	-	-
